# Records with an inconclusive call do not appear. The source made the active and inactive calls. Calls follow the shape of the dose curve; as a rule, active = well fitted cell-killing curve with a large enough effect in the repeat runs; inconclusive = weak or mixed curves, or effect the other way; inactive = flat fitted curve, though single readings scatter. Where a SMILES comes first, the peptide text is derived from it.
# Experiment: qHTS assay to identify small molecule agonists of the sonic hedgehog signaling (Shh) pathway - cell viability counter screen (AID 1259366); also: nearly all actives have a fitted effect of over 50% in size
# Conditions: NIH/3T3 Gli1-Luc viability, CellTiter-Fluor, 24 h; series mostly up to 92.4 µM
# Source text: National Center for Advancing Translational Sciences [NCATS]
# NIH Chemical Genomics Center [NCGC]
# U.S. Environmental Protection Agency [EPA]
# National Institutes of Environmental Health Sciences [NIEHS]
# National Toxicology Program [NTP]
# U.S. Food and Drug Administration [FDA]
# The sonic hedgehog (Shh) pathway is essential for normal embryonic development. Dysregulation of the Shh pathway can cause severe developmental defects in organs. Therefore chemicals that interfere with the pathway are potential developmental toxicants. A cell line designated 3T3Gli1-Luc (DMB/OARSA/CFSAN/FDA, Laurel, MD), a NIH/3T3 derived clone containing stably integrated Gli1-Luc reporter is used to detect chemical interference of the Shh pathway, by changes in the expression of the firefly Luc gene under the control of the Gli1 transcriptional response element. This cell line was used to screen Tox21 libraries for identifying and prioritizing the potential developmental toxicants that interfere Shh pathway. The cytotoxicity of the compounds was tested in parallel by measuring the cell viability using CellTiter-Fluor assay system (Promega, Madison, WI) in the same wells.
# Tox21 Assay Protocol Summary:
# 3T3 Gli1-Luc cells were dispensed at 2,000 per well in 5uL of culture medium into white solid bottom 1536-well plates (Greiner Bio-One, Monroe, NC) using a Multidrop Combi (Thermo Scientific, Waltham, MA) dispenser. The assay plates were incubated at 37 C and 5% CO2 for 4hr, and then 23nL of compounds dissolved in DMSO and positive control were transferred using a Pintool station (Wako, San Diego, CA). The assay plates were incubated at 37C and 5% CO2 for 24hr. For viability read, after 23hr of compound treatment, 1uL of CellTiter-Fluor reagent (Promega Corporation, Madison, WI) was added to each well of the assay plates using Flying Reagent Dispenser (FRD, Aurora Discovery, San Diego, CA) and incubated the assay plates at 37C for 1hr. The fluorescence signal was quantified using a ViewLux plate reader (Perkin Elmer, Shelton, CT).
# % is scaled to controls: 0 for no effect and ±100 for the full control effect.
Structure (SMILES),outcome,"viability change, negative = cytotoxic"
O=Cc1ccccc1Cl,inactive,–
CCOCCOCC,inactive,–
CC1=NN(c2ccc(S(=O)(=O)O)cc2)C(=O)C1,inactive,–
c1ccc2cnccc2c1,inactive,–
CC1OCCC1=O (stereo not given),inactive,–
CC1(C)CC(OC(=O)CCCCCCCCC(=O)OC2CC(C)(C)NC(C)(C)C2)CC(C)(C)N1,–,-15.1% [at 19 µM] (inactive)
CC(Oc1cc(Cl)ccc1Cl)C(=O)O (stereo not given),inactive,–
Cc1ccnc(N)c1,inactive,–
C=C(C)[C@@H]1CC=C(C)C(=O)C1,inactive,–
CC1c2ccccc2CN1NC(=O)c1ccc(Cl)c(S(N)(=O)=O)c1 (stereo not given),inactive,–
O=C(O)CONC(=O)c1ccccc1,inactive,–
CCC[C@@H]1C[C@@H](C(=O)N[C@@H]([C@H]2O[C@H](SC)[C@H](O)[C@@H](O)[C@H]2O)[C@@H](C)O)N(C)C1,inactive,–
Cc1ccccc1C(N)=O,inactive,–
CCCCCCCCCCOC(C)=O,inactive,–
C=CCCCCCCCCC(=O)OCCCC,inactive,–
C/C=C(\C)C(=O)OCCc1ccccc1,inactive,–
C=CC/C=C/C,inactive,–
CCC(=O)CC,inactive,–
CC(=O)C(C)O (stereo not given),inactive,–
C/C(=C1\CCOC(=O)S1)N(C=O)Cc1cnc(C)nc1N,inactive,–

Structure (SMILES),outcome,"viability change, negative = cytotoxic"
Cc1cc(-c2ccccc2)nnc1NCCN1CCOCC1,inactive,–
CC1CC(=O)CC(C)(C)C1 (stereo not given),inactive,–
[O]=[Mo](=[O])=[O],–,1.33% [at 19 µM] (inactive)
CN1CCOC(c2ccccc2)c2ccccc2C1 (stereo not given),inactive,–
c1ccc(B(c2ccccc2)c2ccccc2)cc1,inactive,–
OC[C@H]1O[C@@H](O[C@@H]2[C@@H](CO)O[C@](O)(CO)[C@H]2O)[C@H](O)[C@@H](O)[C@H]1O,inactive,–
c1ccc2c(CC3=NCCN3)cccc2c1,inactive,–
N#CCC(=O)NN,inactive,–
C/C=C(\C)C(C)=O,inactive,–
Cc1c(N)cccc1Cl,inactive,–
CC(=O)c1cc(C)oc1C,inactive,–
Cc1ccc(N)cc1S(=O)(=O)O,inactive,–
CN(C)CCCCl,inactive,–
CC(=O)N[C@@H](CO)C(=O)N[C@@H](CC(=O)O)C(=O)N[C@@H](CCCCN)C(=O)N1CCC[C@H]1C(=O)O (Ac-SDKP-OH),inactive,–
COc1cc2c(cc1OC)CN(C(=O)[C@H](C)N[C@@H](CCc1ccccc1)C(=O)O)[C@H](C(=O)O)C2,inactive,–
COP(=O)(O)OP(=O)(O)OC,inactive,–
CC(O)COC(C)(C)C (stereo not given),inactive,–
CCc1occc(=O)c1O,inactive,–
OC1(c2ccc(Cl)cc2)CCNCC1,inactive,–
C=CC(=O)OCC1CCCO1 (stereo not given),inactive,–

# — PubChem BioAssay (Tox21)
